38 molecules from PubChem BioAssay (NCATS) can be followed below.

The structures appear in SMILES notation. Results filed as inconclusive are left out. Unmarked numbers belong to inactive results. Active and inactive are the calls of the source. The call rests on the fitted dose curve; in most records, active means well fitted inhibition curve with a large enough effect; inconclusive means small, poorly fitted or top-dose-only effect; inactive means no such curve, though single readings can be large or run the other way. Where a SMILES comes first, the peptide text is derived from it. The star is where a group is joined. βNA = c1ccc2cc(N*)ccc2c1; Cbz = O=C(OCc1ccccc1)*
On the % scale 0 is the no-effect control and ±100 the full control effect; potency means the concentration at half of the fitted maximal effect.

The assay has as its system Zika virus NS2B-NS3 protease (linked construct). In words: Primary screen NINDS Rhodamine qHTS for Zika virus inhibitors (AID 1347160). Further: nearly all actives have a fitted effect of over 55% in size. As to conditions: purified NS2B-NS3 protease, Rhodamine110 substrate fluorescence; series mostly up to 33.1 µM; activity change, negative = inhibition: at the top concentration. The gist of the method:
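In 10 mM Tris-HCl pH 8.0 containing 0.01% Tween 20, linked NS2B-NS3 protease (25 nM final) is exposed to test compounds for 15 min. Cleavage of 1.5 microM Rhodamine110 substrate is tracked by fluorescence over 15 min.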
In the case of `C=C(C(=O)O)C1CC(OC(=O)CC(C)CC)C2(C)CCCC(=C)C2C1` (stereo not drawn), the “activity change, negative = inhibition” value was -19.4%.
Still for that read-out and setting: for `COc1ccc(C(=O)OC2C3C=COC(OC4OC(CO)C(O)C(O)C4O)C3C3(CO)OC23)cc1OC` (stereo not drawn) the value was 30.3%.
With `O=C(Cc1ccccc1)OC[C@H]1O[C@H](O[C@H]2O[C@H](CO)[C@@H](O)[C@H](O)[C@H]2O)[C@H](O)[C@@H](O)[C@@H]1O`, the “outcome” value is “inactive [at 33.1 µM]”.
`CC1=C(CCC(C)O[C@@H]2O[C@H](CO)[C@@H](O)[C@H](O)[C@H]2O)C(C)(C)CC(O)C1` (stereo partly drawn): the “activity change, negative = inhibition” value is -11%.
`C/C=C/C=C/C=C/C(=O)OC1C=C2C(O)OC(=O)[C@]2(O)[C@@]2(C)CCCC(C)(C)[C@H]12` (stereo partly drawn): the Potency is 12.6 µM (active).
As for `O=C(Nc1cc(-c2ccccc2)nn1-c1ccccc1F)c1ccc([N+](=O)[O-])cc1`, the “activity change, negative = inhibition” value is 15% [at 57.1 µM].
As for `CCC(C)/C=C(C)/C=C/C1=CC2=C(Cl)C(=O)C(C)(OC(C)=O)C(=O)C2=CN1C(CCCN=C(N)N)C(=O)O` (stereo not drawn), the “activity change, negative = inhibition” value was -16.4%.
The same measure, in the same setting: then `CC(C)(O)C1CC=C(C(=O)OC[C@H]2O[C@@H](Oc3cc(C(=O)O)cc(O)c3O)[C@H](O)[C@@H](O)[C@@H]2O)CC1` (stereo partly drawn), with -22.5%; and `O=C(O)CCc1cccc(O)c1O[C@@H]1O[C@H](CO)[C@@H](O)[C@H](O)[C@H]1O`, with -14.8%.
For the molecule `CC(O)/C=C/C1(O)C(C)C(O)C(O[C@@H]2O[C@H](CO)[C@@H](O)[C@H](O)[C@H]2O)CC1(C)C` (stereo partly drawn), the “outcome” value is “inactive [at 33.1 µM]”.
With `CC1=C(CC/C(C)=C/C(=O)O)[C@@]2(C)CCCC(C)(C)C2CC1=O` (stereo partly drawn), the “activity change, negative = inhibition” value was -11.8%.
Turning to `CC(O)C1CCC2C3CCC4CC(OC5OC(C(=O)O)C(O)C(O)C5O)CCC4(C)C3CCC12C` (stereo not drawn), the “activity change, negative = inhibition” value was -13.4% [at 57.1 µM].
Regarding `CC[C@@H]1C(=O)O[C@]23C=C[C@@H]4C(C(=O)OC)=CO[C@H](O[C@@H]12)[C@@H]43`, the result was inactive.
`COc1ccc(OC2OC(CO[C@@H]3O[C@@H](C)[C@H](O)[C@@H](O)[C@H]3O)C(O)C(O)C2O)cc1OC` (stereo partly drawn): the “activity change, negative = inhibition” value is -10.7%.
Consider `C/C(=C\CCC1(C)C2CC3C(C2)C31C)C(=O)O` (stereo not drawn), for which the result was inactive.
As for `COc1cc(/C=C/C(=O)O[C@@H]2O[C@H](CO)[C@@H](O)[C@H](O)[C@H]2O)ccc1O`, the Potency is 8.91 µM (active).
Turning to `C[C@@H]1O[C@@H](O[C@H]2[C@H](O)[C@@H](O)[C@H](OC(=O)[C@]34CCC(C)(C)C[C@H]3C3=CCC5[C@@]6(C)CC[C@H](O[C@@H]7O[C@H](C(=O)O)[C@@H](O)[C@H](O)[C@H]7O)C(C)(C)C6CC[C@@]5(C)[C@]3(C)CC4)O[C@@H]2CO)[C@H](O)[C@H](O)[C@H]1O` (stereo partly drawn), the “activity change, negative = inhibition” value is -23.4% [at 15.1 µM].
Still for that read-out and setting: then `CC1(C)CC[C@]2(C(=O)O)CC[C@]3(C)C(=CCC4[C@@]5(C)CC[C@H](O)C(C)(C)C5CC[C@]43C)C2C1` (stereo partly drawn), with -20.7%.
Same read-out and setting: for `CC(C)=CCC(O)[C@](C)(O)C1[C@H](O)C[C@@]2(C)C3CC=C4C(C[C@H](O)[C@@H](O[C@@H]5O[C@H](CO)[C@@H](O)[C@H](O)[C@H]5O)C4(C)C)[C@]3(C)C(=O)C[C@]12C` (stereo partly drawn) the value was -1.87% [at 15.1 µM]; for `C=C1C(=O)OC2CC(COC(=O)C(C)C)=C(C(C)CCCOC(C)=O)[C@@H](OC(C)=O)C12` (stereo partly drawn), 15.3%; for `CC(C)Oc1ccc(-c2nc(-c3cccc4c3CCC4NCCC(=O)O)no2)cc1C#N` (stereo not drawn), 20.1% [at 57.1 µM].
On to `CC(C)c1ccc2c(c1)C(=O)CC1C(C)(C(=O)O)CCCC21C` (stereo not drawn), for which the “activity change, negative = inhibition” value was -16.7%.
Regarding `O=C(O)CC(CCc1ccccc1)OC1OC(CO)C(O)C(O)C1O` (stereo not drawn), the “outcome” value was “inactive [at 33.1 µM]”.
As to `CCOC(=O)C1=C(N)Oc2ccc(Cl)cc2C1C(C#N)C(=O)OCC` (stereo not drawn), the “activity change, negative = inhibition” value was -17.8% [at 57.1 µM].
On the same count and under the same terms, then `C[C@H]1CCN2C[C@]34C[C@@]5(C(=O)Nc6c5ccc5c6OC=CC(C)(C)O5)C(C)(C)C3C[C@]12C(=O)N4C` (stereo partly drawn), with -11.3%; and `C=C(C)[C@@H]1CC[C@]2(CO)CC[C@]3(C)[C@H](CC[C@@H]4[C@@]5(C)CC[C@H](O)C(C)(C)[C@@H]5CC[C@]43C)[C@@H]12`, with -10.8%.
Same read-out and setting: then `O=C(O)CC1(O)C(=O)Nc2ccccc21` (stereo not drawn), with -0.427% [at 112 µM].
With `CC(C)CC(NC(=O)OCc1ccccc1)C(=O)NC(CC(C)C)C(=O)NC(CCC(=O)O)C(=O)Nc1ccc2ccccc2c1` (stereo not drawn) (Cbz-Leu-Leu-Glu-βNA; configuration not given here), the Potency is 11.2 µM (active).
Regarding `CC1CC2(O)OC(=O)C3=C2C(CCC3)[C@@]12C[C@@H](c1ccoc1)OC2=O` (stereo partly drawn), the “activity change, negative = inhibition” value was -18.5%.
On to `CC(=O)OC1CC2C(C)(C)C(=O)C=CC2(C)C2CC(=O)C3=C(CCC3C3=CC(O)OC3=O)C12C` (stereo not drawn), for which the “activity change, negative = inhibition” value is -0.577%.
For `C=CCc1cc(OC)c(OC(C)C(O)c2ccc(O)c(OC)c2)c(OC)c1` (stereo not drawn), the “activity change, negative = inhibition” value is -25.2%.
Same read-out and setting: then `CC1=C[C@H]2[C@@H](CC1=O)[C@H](C)C[C@H](O)[C@H]2C(C)C`, with -11.5% [at 57.1 µM]; and `C/C=C/C=C/C(=O)OC1CC/C=C/C(O)C(O)C(CCC)OC1=O` (stereo not drawn), with -5.07%.
Take `CC12CC(c3ccoc3)OC(=O)C1CCC1(C)C2CCC(O)C1(C)O` (stereo not drawn): the “activity change, negative = inhibition” value was -0.754%.
Same read-out and setting: for `C/C=C/C=C/C(O)=C1/C(=O)[C@]2(C)C(=O)[C@@](C)(O)[C@H]1[C@H]([C@@]1(C)OC(=O)C(C)=C1O)[C@H]2C(=O)CC/C=C/C` the value was -20.8%; for `C[C@@H]1C[C@H]2OC(=O)[C@@]3(C)CCC[C@](C)(C23)[C@@]1(O)CCC1=CC(=O)OC1O` (stereo partly drawn), -27.4%; for `COC(=O)C1=CO[C@@H](O[C@@H]2O[C@H](CO)[C@@H](O)[C@H](O)[C@H]2O)[C@H]2[C@@H]1[C@H](O)C[C@]2(C)O`, 31.9%.
As for `N=C(N)c1ccc2nc(-c3cc(CC(=O)NC(CC(=O)O)C(=O)O)cc(-c4cc(S(N)(=O)=O)ccc4O)c3O)[nH]c2c1` (stereo not drawn), the “activity change, negative = inhibition” value is -10.2% [at 57.1 µM].
